Assay results reported in PubChem BioAssay (Tox21).
Results filed as inconclusive are left out. Active and inactive are the calls of the source. Calls come from the whole dose curve; as a rule, active = well fitted inhibition curve with a large enough effect in the signal ratio in the repeat runs (not every such curve was filed as active); inconclusive = weak or mixed curves, or effect the other way; inactive = no such curve, though single readings can be large or run the other way; the % refers to the signal ratio.

These compounds were tested against Estrogen receptor beta (Homo sapiens) (UniProt Q92731) (assay: qHTS assay to identify small molecule antagonists of the estrogen receptor beta (ER-beta) signaling pathway (AID 1259378)). Conditions: ER-beta-UAS-bla HEK293T, beta-lactamase FRET ratio, 16 h; series mostly up to 92.4 µM.
Chain of Estrogen receptor beta (Homo sapiens) (Q92731 whole entry, looked up): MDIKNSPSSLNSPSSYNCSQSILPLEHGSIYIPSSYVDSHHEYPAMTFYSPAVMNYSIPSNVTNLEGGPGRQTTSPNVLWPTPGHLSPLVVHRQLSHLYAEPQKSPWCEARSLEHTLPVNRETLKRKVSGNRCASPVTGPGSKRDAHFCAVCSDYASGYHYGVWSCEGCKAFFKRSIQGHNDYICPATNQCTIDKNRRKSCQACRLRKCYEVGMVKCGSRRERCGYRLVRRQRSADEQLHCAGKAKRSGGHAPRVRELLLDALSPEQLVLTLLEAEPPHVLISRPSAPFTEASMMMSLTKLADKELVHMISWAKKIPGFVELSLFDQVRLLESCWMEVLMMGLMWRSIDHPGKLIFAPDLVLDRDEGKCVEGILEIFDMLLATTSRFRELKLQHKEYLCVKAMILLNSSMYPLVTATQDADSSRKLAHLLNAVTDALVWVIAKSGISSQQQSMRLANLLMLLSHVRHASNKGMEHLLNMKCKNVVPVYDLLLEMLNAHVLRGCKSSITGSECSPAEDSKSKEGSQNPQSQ
Source text: National Center for Advancing Translational Sciences [NCATS]
NIH Chemical Genomics Center [NCGC]
U.S. Environmental Protection Agency [EPA]
National Institutes of Environmental Health Sciences [NIEHS]
National Toxicology Program [NTP]
U.S. Food and Drug Administration [FDA]
Estrogen receptor (ER), a nuclear hormone receptor, plays an important role in development, metabolic homeostasis and reproduction. Two subtypes of ER, ER-alpha and ER-beta, have similar expression patterns with some uniqueness in both types. Endocrine disrupting chemicals (EDCs) and their interactions with steroid hormone receptors like ER causes disruption of normal endocrine function. To identify the compounds that inhibit ER signaling, an ER-beta-UAS-bla GripTite cell line (Life Technologies, Madison, WI, USA) containing a beta-lactamase reporter gene under the control of an UAS response element was used to screen Tox21 10K compound library.
Tox21 Assay Protocol Summary:
ER-beta-UAS-bla HEK293T cells were dispensed at 2,000 cells/4 uL of assay medium containing 2% charcoal stripped FBS per well into black wall/clear-bottom 1536-well plates using a Multidrop Combi (ThermoFisher Scientific, Waltham, MA) dispenser. After the assay plates were incubated at a 37C and 5% CO2 for 6 hr, 23 nL of compounds dissolved in DMSO, positive controls or DMSO only was transferred to the assay plate by a Pintool station (Kalypsys, San Diego, CA), followed by addition of 1 uL (1nM as final concentration) of 17-beta-estradiol (E2) in assay medium using a BioRAPTR FRD (Flying Reagent Dispenser, Aurora Discovery, San Diego, CA). The plates were incubated at 37C and 5% CO2 for 16 hr. Then 1 uL of LiveBLAzerTM B/G FRET substrate was added using a Flying Reagent Dispenser, the plates were incubated at room temperature for 2 hours, and fluorescence intensity was measured by an Envision plate reader (PerkinElmer, Shelton, CT).

Row | SMILES | outcome
1 | CN(C)CCO | inactive
2 | CCCCCCCCCl | inactive
3 | CCOP(=S)(OCC)Oc1cnc2ccccc2n1 | inactive
4 | CC(C#N)CCC#N (stereo not given) | inactive
5 | CN(C)[C@@H]1C(=O)C(C(N)=O)=C(O)[C@@]2(O)C(=O)C3=C(O)c4c(O)cccc4[C@@](C)(O)[C@H]3C[C@@H]12 | inactive
6 | O=[N+]([O-])c1ccccc1 | inactive
7 | CC(NC(C)(C)C)C(=O)c1cccc(Cl)c1 (stereo not given) | inactive
8 | CN(N=O)c1ccccc1 | inactive
9 | COC(=O)c1ccccc1N | inactive
10 | Cc1ccc(N)cc1N | inactive
11 | COC(=O)NC(=S)Nc1ccccc1NC(=S)NC(=O)OC | inactive
12 | Clc1ccccc1Cl | inactive
13 | COC(=O)NS(=O)(=O)c1ccc(N)cc1 | inactive
14 | ClCCBr | inactive
15 | NCC(O)c1ccc(O)cc1 (stereo not given) | inactive
16 | CC(C)(C)OOC(C)(C)C | inactive
17 | O=S(=O)(c1ccc(O)cc1)c1ccc(O)cc1 | inactive
18 | Cc1ccc(N)cc1Cl | inactive
19 | COCCl | inactive
20 | CCCCN(CC)C(=O)SCCC | inactive

Row | SMILES | outcome
21 | C1CN2CCN1CC2 | inactive
22 | CCN(CC)c1ccccc1 | inactive
23 | NCCc1ccc(O)cc1 | inactive
24 | O=C(NC(=O)c1c(F)cccc1F)Nc1cc(Cl)c(OC(F)(F)C(F)C(F)(F)F)cc1Cl (stereo not given) | inactive
25 | c1cc2c3c(cccc3c1)CC2 | inactive
26 | C1CC2OC2CC1C1CO1 (stereo not given) | inactive
27 | O=[N+]([O-])c1ccc(Oc2ccc(Cl)cc2Cl)cc1 | inactive
28 | Cc1ccc([N+](=O)[O-])cc1C | inactive
29 | O=S(=O)(c1ccc(Cl)cc1)c1cc(Cl)c(Cl)cc1Cl | inactive
30 | Cc1ccccc1O | inactive
31 | c1ccc(-c2ccccc2)cc1 | inactive
32 | C#CCN(C)[C@H](C)Cc1ccccc1 | inactive
33 | [O-][Cl+2]([O-])O | inactive
34 | CC1C=[C-]C=C1.[C-]#[O+].[C-]#[O+].[C-]#[O+].[Mn] | inactive
35 | c1ccc2c(c1)oc1ccccc12 | inactive
36 | COP(N)(=O)SC (stereo not given) | inactive
37 | COC(=O)c1ccccc1C(=O)OC | inactive
38 | CCCN(CCC)N=O | inactive
39 | CCC[N+](=O)[O-] | inactive
40 | CN(C)N=O | inactive
